Screening results from PubChem.
VLA-4 inh – inhibition in human VLA-4 binding assay, primary screen, VLA-4 allosteric modulator project, MLPCN library, flow cytometry, VLA-4 expressing cells; inhibition, % (about 7 µM as worked out from the volumes in the protocol); 330,000 tested, 0.2% active; ligand binding flow cytometry; Integrin alpha-4 (Homo sapiens), P13612; in the data active means inhibition above about 50%
V-ATPase pHluor – regulators of yeast V-ATPase proton pumping, primary screen, pHLuorin cytosolic pH fluorescence; AID 504577, 2011; S. cerevisiae; 350,000 tested, 0.37% active; response, % at 10 µM; in the data active means response mostly above about 7.3%, no sharp cut-off; inactive means mostly below about 5.4%; further: actives read high
Granule exo inh – LAMP-1 surface exposure blockers, TALL-104 cells – cell-based, flow cytometry, MLPCN library, primary screen; TALL-104 LAMP-1 surface exposure; cells stimulated with thapsigargin and PMA; AID 651702, 2012; inhibition, % at 10 µM; 360,000 tested, 0.66% active;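 active means inhibition above about 55%, limit read from the data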
m5-HT2A agonist – mouse Htr2a agonists via beta-arrestin recruitment, primary screen, cell-based, luminescence; CHO-K1 mHTR2A beta-arrestin complementation; percent of 30 µM serotonin response; activation, % at 7.6 µM; 360,000 tested, 0.66% active; 5-hydroxytryptamine receptor 2A (Mus musculus), P35363; AID 624169, 2012;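 active means activation above a run cutoff, the mean activation of all tested compounds plus 3 SD, cut at about 14% in these data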;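 further: 0% = plate median of compound wells and 100% = 30 µM serotonin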
MEX-5 binding – MEX-5 zinc finger RNA-binding disruptors – biochemical, C. elegans, fluorescence polarization, MLPCN library, primary screen; activity score (negative = inhibition of binding), % at 10 µM; 300,000 tested, 0.38% active; MEX-5/FITC-TCR2 RNA binding; stronger effect = lower value; AID 1832, 2009; Zinc finger protein mex-5 (Caenorhabditis elegans), Q9XUB2;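 active means inhibition past about -25% in most replicates, and total fluorescence under double the plate's negative control median, limit read from the data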;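 further: 0% = DMSO and -100% = 5 µM competing unlabeled TCR2 RNA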
Target sequence (Q9XUB2 whole entry, looked up): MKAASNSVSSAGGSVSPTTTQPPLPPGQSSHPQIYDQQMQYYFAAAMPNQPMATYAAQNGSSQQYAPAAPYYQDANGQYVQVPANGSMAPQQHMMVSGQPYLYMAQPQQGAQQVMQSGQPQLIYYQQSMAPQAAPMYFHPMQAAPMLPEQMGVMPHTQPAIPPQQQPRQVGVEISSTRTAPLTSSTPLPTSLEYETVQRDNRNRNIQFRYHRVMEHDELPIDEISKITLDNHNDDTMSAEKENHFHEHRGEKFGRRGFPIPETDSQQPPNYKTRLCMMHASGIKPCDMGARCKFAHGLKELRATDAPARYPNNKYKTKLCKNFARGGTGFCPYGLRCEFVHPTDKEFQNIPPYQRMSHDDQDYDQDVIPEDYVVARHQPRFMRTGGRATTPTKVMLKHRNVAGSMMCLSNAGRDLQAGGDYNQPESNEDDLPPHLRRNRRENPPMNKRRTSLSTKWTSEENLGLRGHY
JMJD2C inh – inhibitors of GASC-1 histone demethylase, primary screen, biochemical, fluorescence, DELFIA europium | 330,000 tested, 0.069% active | GST-JMJD2C(1-420) H3K9me3 demethylation | Lysine-specific demethylase 4C (Homo sapiens), Q9H3R0 | inhibition, % at 2.35 µM;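 active means more than half of a compound's replicate wells show inhibition beyond 50%, single wells judged on their own value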;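 further: signal counts dimethyl H3K9 product captured on neutravidin plate; 0% = median of DMSO wells and 100% = 0.3 times that DMSO median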
VLA-4 allo CP – retest of VLA-4 allosteric modulators, confirmation, cell-based, cherry-picked plates, U937, HUTS-21 LIBS antibody; shares compounds with VLA-4 inh; U937 cells, HUTS-21 LIBS mAb binding, flow cytometry; LDV ligand present at threefold Kd; inhibition, % at 6.7 µM; 1,300 tested, 2% active; AID 2813, 2010; in the data active means inhibition above about 40%;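 further: 0% = ligand without compound and 100% = no ligand background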
* = called active by the depositor; . = not tested or not shown; ! = not active in a repeat. Sampled rows, rich in hits. Any-hit rate of the full collection: about 2.2%.

SMILES | VLA-4 inh | V-ATPase pHluor | Granule exo inh | m5-HT2A agonist | MEX-5 binding | JMJD2C inh | VLA-4 allo CP
COc1ccc(N)cc1S(=O)(=O)Nc1ccccc1Cl | -3.9 | -2.7 | -1.8 | -0.9 | 2.2 | 9.1 | -2.1
Cc1c(NC(=O)c2c(F)cccc2F)c(=O)n(-c2ccccc2)n1C | 1.7 | 2.3 | -1.8 | -1.2 | 2.0 | -0.4 | .
CCc1ccc(NS(=O)(=O)c2ccc3oc(=O)ccc3c2)cc1 | 7.8 | -2.6 | 1.4 | -2.5 | 1.1 | 4.7 | .
CCOc1ccccc1/C=C(/C#N)C(N)=O | 0.9 | -2.7 | 8.5 | 8.6 | -0.1 | 12.6 | 2.0
COC(=O)c1ccc(CSc2ccc3nnc(-c4ccccn4)n3n2)o1 | 53.8* | -4.4 | 7.7 | 3.9 | -2.0 | -2.7 | 2.6
CCc1nnc(N/N=C/c2ccc(O)c(OC)c2)n1N | -14.1 | 7.0 | 8.5 | 1.7 | -1.4 | -1.3 | .
COc1ccc(C2=NN(C(=O)COC(=O)c3ccc(NC(=O)CC#N)cc3)C(c3ccco3)C2)cc1 (centres undefined) | -3.0 | -0.7 | -1.8 | -0.4 | . | 13.5 | .
CC(=O)Nc1ccc(NC(=O)CN(c2cc(Cl)ccc2Cl)S(C)(=O)=O)cc1 | 59.9* | -1.7 | -1.2 | 1.2 | -2.8 | -6.7 | -12.1
Cc1ccc(C(=O)NC(=S)Nc2ccc(NC(=O)c3cccc(Cl)c3)cc2)cc1 | 47.2 | -1.8 | 1.4 | 3.6 | 0.0 | 2.6 | 7.8
O=C(Nc1ccc(F)cc1F)N1CCN(C/C=C/c2ccccc2)CC1 | 55.0* | -1.2 | 9.2 | -7.3 | 3.7 | 5.8 | 5.1
O=[N+]([O-])c1cccc(/C=N/Nc2nc(NCc3ccccc3)nc(N3CCOCC3)n2)c1O | 8.5 | 6.2 | 43.0 | -26.9 | -0.7 | -5.4 | .
Cc1cccc(-n2c(C)cc(/C=C3/C(=N)N4C(c5ccccc5)=CSC4=NC3=O)c2C)c1 | -14.5 | -4.2 | -10.8 | 0.4 | 0.3 | -6.4 | .
CCNc1nc2c(c(=O)n(C)c(=O)n2C)n1Cc1ccc(Cl)cc1 | 56.6* | -1.9 | 2.5 | 10.8 | 3.9 | -28.9 | 5.4
Cc1cc(C)cc(N(CC(=O)Nc2ccc(Br)cc2)S(=O)(=O)c2c(C)[nH]c(=O)[nH]c2=O)c1 | 2.2 | 0.0 | -2.0 | 4.1 | . | 8.5 | 12.3
CC[C@@H]1C=C(C(=O)O)[C@H](c2cccc(C)c2)N1S(=O)(=O)c1ccc(C)cc1 | 28.0 | -1.2 | -2.3 | -1.2 | . | . | -0.1
O=C(c1ccccc1)c1ccc2nc(N3CCN(C(=O)c4ccco4)CC3)c3nncn3c2c1 | 55.4* | -4.3 | 11.2 | 1.3 | -2.9 | -12.9 | -5.0
Cc1ccc(C(=O)c2cc([N+](=O)[O-])ccc2N2CCOCC2)cc1C | 18.1 | -1.5 | 4.9 | 0.6 | -1.0 | 1.2 | 6.7
O=C(c1cc2nc(-c3ccc(Cl)cc3)cc(C(F)(F)F)n2n1)N1CCOCC1 | 42.9 | -0.4 | -1.6 | 4.8 | -1.4 | -12.2 | 5.4
Cc1ccnc(SCC(=O)N2CCC(C(N)=O)CC2)n1 | 50.7* | 3.6 | 0.3 | -1.8 | 1.7 | 3.7 | 12.3
Cc1ccc(NC(=O)c2cc(S(=O)(=O)N3CCCCC3)ccc2N2CCOCC2)cc1S(=O)(=O)N(C)C | . | -0.4 | -2.0 | -3.9 | . | . | -0.1
Nn1nnc2ccccc21 | 56.1* | -4.2 | -2.5 | 1.6 | 1.8 | 5.9 | -3.0
CCCCCN1C(=O)Cn2c(nc3ccccc3c2=O)C1C (centres undefined) | 42.9 | 4.0 | -2.9 | 4.4 | 1.1 | 5.3 | 0.5
COc1ccccc1CNC(=O)C(C)NS(=O)(=O)c1ccccc1 (centres undefined) | 6.6 | -1.1 | -0.3 | -17.7 | 0.3 | -4.7 | -6.7
COC(=O)c1ccc(N2CCN(c3ccccc3)CC2)c(N)c1 | 45.1 | -0.2 | 0.5 | -0.7 | 1.4 | -13.0 | 2.1
Cc1ccc(S(=O)(=O)N2[C@@H](c3ccc4c(c3)OCO4)C(C(=O)O)=C[C@H]2CC2CCCC2)cc1 | 22.2 | -1.0 | 1.5 | 4.8 | . | . | 0.6
SMILES | VLA-4 inh | V-ATPase pHluor | Granule exo inh | m5-HT2A agonist | MEX-5 binding | JMJD2C inh | VLA-4 allo CP
CN(C)S(=O)(=O)c1cccc(NC(=O)c2cc(-c3cccs3)nn2-c2ccccc2)c1 | 40.1 | 1.1 | 4.9 | 0.4 | -0.8 | -4.4 | 1.3
O=C(CCCl)N(Cc1nc2ccccc2c(=O)[nH]1)Cc1cccs1 | 2.0 | -1.1 | -0.3 | 0.1 | 0.5 | 7.5 | .
O=C(NCCN1CCCCC1)c1cc(COc2c(F)cccc2F)on1 | 4.0 | -4.6 | -0.7 | -6.0 | 3.3 | 2.5 | .
O=C(NCc1ccccc1)C(c1ccc(F)cc1)N(C(=O)c1csnn1)C1CCCC1 (centres undefined) | 4.7 | -1.5 | 9.5 | -2.0 | -0.3 | -29.7 | .
COc1ccccc1CNC(=O)CN(C)S(=O)(=O)c1ccc(F)cc1 | -6.0 | 3.5 | 10.3 | -1.5 | 2.4 | 20.1 | -3.5
CCCN(CC(=O)Nc1ccccc1OC)C(=O)Cn1c(=O)oc2ccccc21 | . | 5.9 | 19.5 | -4.9 | . | . | 2.9
CCCC[C@@H]1C=C(C(=O)O)[C@H](c2ccc(C)cc2)N1S(=O)(=O)c1ccc(C)cc1 | 52.9* | 4.6 | -2.7 | 4.1 | . | 11.9 | -2.1
NC(=O)c1ccccc1NS(=O)(=O)c1ccc(F)cc1 | 5.3 | 0.5 | 3.3 | 2.5 | . | -8.9 | 0.0
COC(=O)c1cccnc1-n1c(=O)c2cccnc2n(Cc2cccc([N+](=O)[O-])c2)c1=O | 67.0* | -0.3 | -1.0 | -4.2 | -1.9 | -7.0 | -2.2
COc1ccc(-c2sc3ccccc3c2C#Cc2cncn2C)cc1 | 3.4 | 3.5 | -22.7 | 1.4 | . | 24.2 | .
O=C(O)c1cccc(NS(=O)(=O)c2cccc3cccnc23)c1 | 49.8* | -4.3 | 5.1 | -0.2 | 0.9 | 12.4 | 17.9
O=C(CSc1ccccc1)NNC(=O)c1ccncc1 | . | 3.7 | 4.3 | 9.0 | . | . | .
CC1(c2cccc3ccccc23)OC(=O)c2ccccc21 (centres undefined) | . | -4.2 | 12.0 | -2.2 | . | . | .
CCOC(=O)c1cc(CC)sc1NC(=O)C(c1ccccc1)c1ccccc1 | -12.9 | -0.3 | -0.5 | 1.7 | 2.2 | 3.2 | -6.7
COc1cccc(C2CC(=O)Nc3cc4c(cc32)OCCO4)c1OC(C)C (centres undefined) | -10.4 | -3.3 | 6.2 | 0.7 | . | 4.5 | -5.8
